From PubChem BioAssay (EPA / NIEHS)
Values joined by “and” are separate entries in the source; they are usually repeats but may differ in a detail not shown here. Identical values can stand only once. Inconclusive results are not listed. Some compounds were tested as several samples or in several runs, with calls that do not always agree. Active and inactive are the calls of the source. Rule for the calls, unless noted: active = hit-call score of the fitted dose curve at least 0.9, where 1 is the maximum; inactive = score below 0.9.

Read-out: E-selectin (Homo sapiens) (UniProt P16581)
Assay: BSK_SAg_Eselectin: BioMAP Diversity Plus: SAg Assay for Eselectin Biomarker Activity (AID 2283091)
Details: primary human HUVEC with PBMC; actives raise or lower the signal
In short: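 Primary human endothelial cells and peripheral blood mononuclear cells were co-cultured and exposed to chemical for 24 hours. E-selectin levels were then quantified by ELISA, with bidirectional curve fitting normalised to DMSO controls.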

Sequence of E-selectin (Homo sapiens) (P16581 whole entry, looked up): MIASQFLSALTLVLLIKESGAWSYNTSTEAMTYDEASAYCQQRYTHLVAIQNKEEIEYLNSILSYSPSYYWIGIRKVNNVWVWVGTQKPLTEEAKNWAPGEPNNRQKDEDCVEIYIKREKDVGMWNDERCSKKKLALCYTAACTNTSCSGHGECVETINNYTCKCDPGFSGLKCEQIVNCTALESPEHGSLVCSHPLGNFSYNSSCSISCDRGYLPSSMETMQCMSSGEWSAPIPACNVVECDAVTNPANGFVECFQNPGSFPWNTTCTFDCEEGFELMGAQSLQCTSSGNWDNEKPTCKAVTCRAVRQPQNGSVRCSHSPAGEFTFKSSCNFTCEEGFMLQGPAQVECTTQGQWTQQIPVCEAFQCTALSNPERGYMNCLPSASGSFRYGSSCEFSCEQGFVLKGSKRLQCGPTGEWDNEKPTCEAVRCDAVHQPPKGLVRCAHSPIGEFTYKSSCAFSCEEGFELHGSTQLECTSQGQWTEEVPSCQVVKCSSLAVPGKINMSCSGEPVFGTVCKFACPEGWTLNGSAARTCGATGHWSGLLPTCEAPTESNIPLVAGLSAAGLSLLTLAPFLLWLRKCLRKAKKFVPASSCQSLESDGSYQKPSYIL

Row | SMILES | AC50 | outcome
1 | Nc1ccc(-c2ccc(N)c(N)c2)cc1N | 11.7 µM (active) | 
2 | O=c1[nH]c(Cl)c(Cl)cc1Cl |  | inactive
3 | O=C(O)CCCc1ccc(N(CCCl)CCCl)cc1 | 31 µM (active) and 20 µM (active) | 
4 | COC(C)(C)CCC[C@H](C)C/C=C/C(C)=C/C(=O)OC(C)C | 20 µM (active) | 
5 | O=P1(NCCCl)OCCCN1CCCl (centres undefined) |  | inactive
6 | O=S(=O)(c1ccccc1)c1ccccc1 |  | inactive
7 | Clc1ccc(-c2ccccc2)cc1 |  | inactive
8 | Oc1cc(Cl)ccc1Cl |  | inactive

Read-out: Monokine induced gamma interferon (MIG), CXCL9 (gene 4283)
Assay: BSK_SAg_MIG: BioMAP Diversity Plus: SAg Assay for Monokine induced gamma interferon (MIG) Biomarker Activity (AID 2283092)
Details: primary human HUVEC with PBMC; actives raise or lower the signal
In short: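 Values reflect bidirectional fitting of ELISA-measured MIG against DMSO vehicle, taken 24 h after dosing of a co-culture of human umbilical vein endothelial cells and peripheral blood mononuclear cells.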

Row | SMILES | outcome
9 | Nc1ccc(-c2ccc(N)c(N)c2)cc1N | inactive
10 | O=c1[nH]c(Cl)c(Cl)cc1Cl | inactive
11 | O=C(O)CCCc1ccc(N(CCCl)CCCl)cc1 | inactive
12 | COC(C)(C)CCC[C@H](C)C/C=C/C(C)=C/C(=O)OC(C)C | inactive
13 | O=P1(NCCCl)OCCCN1CCCl (centres undefined) | inactive
14 | O=S(=O)(c1ccccc1)c1ccccc1 | inactive
15 | Clc1ccc(-c2ccccc2)cc1 | inactive
16 | Oc1cc(Cl)ccc1Cl | inactive

Read-out: not listed separately
Assay: BSK_SAg_PBMCCytotoxicity: PBMC Cytotoxicity Assessment in the BioMAP Diversity Plus: SAg Assay (AID 2283093);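 note: PBMC viability measured as Alamar Blue reduction fluorescence at 546/580 nm; fitted both ways against DMSO so a hit may be loss or gain of signal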;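 for AC50: PBMC superantigen activated with SEB plus TSST-1 one hour after compound addition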
Details: primary human HUVEC with PBMC
In short: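 HUVEC/PBMC co-culture; PBMC exposed to chemical 1 h before SEB and TSST-1 activation (20 ng/mL each), incubated 90 h, then Alamar Blue 6 h, fluorescence 546/580 nm. Bidirectional fit versus DMSO baseline.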

Row | SMILES | outcome | AC50
17 | Nc1ccc(-c2ccc(N)c(N)c2)cc1N | inactive | 
18 | O=c1[nH]c(Cl)c(Cl)cc1Cl | inactive | 
19 | O=C(O)CCCc1ccc(N(CCCl)CCCl)cc1 | inactive | 20 µM (active)
20 | COC(C)(C)CCC[C@H](C)C/C=C/C(C)=C/C(=O)OC(C)C |  | 29.7 µM (active)
21 | O=P1(NCCCl)OCCCN1CCCl (centres undefined) | inactive | 
22 | O=S(=O)(c1ccccc1)c1ccccc1 | inactive | 
23 | Clc1ccc(-c2ccccc2)cc1 | inactive | 
24 | Oc1cc(Cl)ccc1Cl | inactive | 

Read-out: not listed separately
Assay: BSK_SAg_Proliferation: Cell Proliferation Assessment in the BioMAP Diversity Plus: SAg Assay (AID 2283095)
Details: primary human HUVEC with PBMC
In short: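 Human umbilical vein endothelial cells co-cultured with PBMC; sulforhodamine B total-protein staining (0.1% SRB after 10% TCA fixation, absorbance 560 nm) at 96 h in sub-confluent culture. Fitted bidirectionally against DMSO.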

Row | SMILES | outcome | AC50
25 | Nc1ccc(-c2ccc(N)c(N)c2)cc1N | inactive | 
26 | O=c1[nH]c(Cl)c(Cl)cc1Cl | inactive | 
27 | O=C(O)CCCc1ccc(N(CCCl)CCCl)cc1 |  | 16.4 µM (active) and 12.2 µM (active)
28 | COC(C)(C)CCC[C@H](C)C/C=C/C(C)=C/C(=O)OC(C)C |  | 28.6 µM (active)
29 | O=P1(NCCCl)OCCCN1CCCl (centres undefined) | inactive | 
30 | O=S(=O)(c1ccccc1)c1ccccc1 | inactive | 
31 | Clc1ccc(-c2ccccc2)cc1 | inactive | 
32 | Oc1cc(Cl)ccc1Cl | inactive | 

Read-out: not listed separately
Assay: BSK_SAg_SRB: Viability Assessment in the BioMAP Diversity Plus: SAg Assay (AID 2283096);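 note: cells read one day after compound addition; hits may be either gain or loss of signal compared with DMSO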
Details: primary human HUVEC with PBMC
In short: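 Human umbilical vein endothelial cells co-cultured with PBMC, read 24 h after compound dosing. Total protein measured by sulforhodamine B staining (0.1% SRB after 10% TCA fixation, absorbance 560 nm); bidirectional fit versus DMSO baseline.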

Row | SMILES | outcome | AC50
33 | Nc1ccc(-c2ccc(N)c(N)c2)cc1N | inactive | 
34 | O=c1[nH]c(Cl)c(Cl)cc1Cl | inactive | 
35 | O=C(O)CCCc1ccc(N(CCCl)CCCl)cc1 |  | 20 µM (active) and 10.3 µM (active)
36 | COC(C)(C)CCC[C@H](C)C/C=C/C(C)=C/C(=O)OC(C)C |  | 33.3 µM (active)
37 | O=P1(NCCCl)OCCCN1CCCl (centres undefined) | inactive | 
38 | O=S(=O)(c1ccccc1)c1ccccc1 | inactive | 
39 | Clc1ccc(-c2ccccc2)cc1 | inactive | 
40 | Oc1cc(Cl)ccc1Cl | inactive | 

Target: Cytochrome P450 2C19 (Homo sapiens) (UniProt P33261)
Assay: NVS_ADME_hCYP2C19: NovaScreen (NVS) CYP450-related Enzyme Activity (ADME) Assay for human CYP2C19 (AID 2283113; active = hit-call score of the fitted dose curve at least 0.9, where 1 is the maximum;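 note: potency for inhibition seen as loss of fluorescent signal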)
Details: not given
In short: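 Chemicals first screened in duplicate at 10 uM against recombinant human enzyme produced in insect cells; confirmed actives then run as concentration series. Fluorogenic substrate turnover read by fluorescence after 1 h, normalised to acetonitrile.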

Row | SMILES | AC50
41 | COC(C)(C)CCC[C@H](C)C/C=C/C(C)=C/C(=O)OC(C)C | 0.992 µM (active)
42 | CC(Cc1ccc(C(C)(C)C)cc1)CN1C[C@@H](C)O[C@@H](C)C1 (some centres undefined) | 6.83 µM (active)
43 | O=CNC(N1CCN(C(NC=O)C(Cl)(Cl)Cl)CC1)C(Cl)(Cl)Cl (centres undefined) | 5.96 µM (active)

Target: human Ephrin type-A Receptor 1 (EphA1), EPHA1 (gene 2041) (UniProt P21709)
Sequence (P21709 whole entry, looked up): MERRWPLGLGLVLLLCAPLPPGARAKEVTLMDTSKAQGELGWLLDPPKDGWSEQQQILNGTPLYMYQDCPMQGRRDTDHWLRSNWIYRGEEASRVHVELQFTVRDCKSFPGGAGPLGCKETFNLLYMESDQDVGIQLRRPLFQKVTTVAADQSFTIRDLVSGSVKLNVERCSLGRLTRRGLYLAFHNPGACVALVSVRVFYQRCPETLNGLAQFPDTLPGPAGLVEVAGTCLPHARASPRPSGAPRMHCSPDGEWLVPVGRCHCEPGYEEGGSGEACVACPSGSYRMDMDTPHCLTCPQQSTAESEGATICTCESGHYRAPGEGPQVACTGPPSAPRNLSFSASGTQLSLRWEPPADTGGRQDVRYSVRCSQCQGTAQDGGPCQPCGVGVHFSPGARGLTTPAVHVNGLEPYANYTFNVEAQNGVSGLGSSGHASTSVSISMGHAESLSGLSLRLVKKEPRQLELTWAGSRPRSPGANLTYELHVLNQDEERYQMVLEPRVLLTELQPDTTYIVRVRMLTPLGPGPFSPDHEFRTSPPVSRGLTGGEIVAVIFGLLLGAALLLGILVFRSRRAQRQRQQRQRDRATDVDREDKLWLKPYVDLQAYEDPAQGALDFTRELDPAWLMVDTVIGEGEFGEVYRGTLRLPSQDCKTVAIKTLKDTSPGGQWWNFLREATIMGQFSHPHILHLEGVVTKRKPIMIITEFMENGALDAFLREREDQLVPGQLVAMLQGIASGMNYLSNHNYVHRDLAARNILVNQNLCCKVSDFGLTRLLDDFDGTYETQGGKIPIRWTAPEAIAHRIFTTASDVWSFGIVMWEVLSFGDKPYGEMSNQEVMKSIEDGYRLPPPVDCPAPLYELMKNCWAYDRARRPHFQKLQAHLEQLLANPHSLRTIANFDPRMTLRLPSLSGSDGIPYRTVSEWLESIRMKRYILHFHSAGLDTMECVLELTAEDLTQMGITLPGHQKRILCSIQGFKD
Assay: NVS_ENZ_hEphA1: NovaScreen (NVS) Enzymatic Assay for human Ephrin type-A Receptor 1 (EphA1) (AID 2283158; active = hit-call score of the fitted dose curve at least 0.9, where 1 is the maximum;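 note: activity is signal loss versus DMSO meaning EphA1 kinase inhibition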)
Details: not given
In short: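 Biochemical kinase assay run cell-free; 1 h incubation; readout is fluorescence with mobility-shift separation of product. Concentration-response up to 50 uM for actives from a 25 uM screen.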

Row | SMILES | outcome
44 | O=C(O)CCCc1ccc(N(CCCl)CCCl)cc1 | inactive
45 | BrCBr | inactive
46 | O=P1(NCCCl)OCCCN1CCCl (centres undefined) | inactive

Target: human Phosphodiesterase 10 (PDE10), PDE10A (gene 10846) (UniProt Q9Y233)
Sequence (Q9Y233 whole entry, looked up): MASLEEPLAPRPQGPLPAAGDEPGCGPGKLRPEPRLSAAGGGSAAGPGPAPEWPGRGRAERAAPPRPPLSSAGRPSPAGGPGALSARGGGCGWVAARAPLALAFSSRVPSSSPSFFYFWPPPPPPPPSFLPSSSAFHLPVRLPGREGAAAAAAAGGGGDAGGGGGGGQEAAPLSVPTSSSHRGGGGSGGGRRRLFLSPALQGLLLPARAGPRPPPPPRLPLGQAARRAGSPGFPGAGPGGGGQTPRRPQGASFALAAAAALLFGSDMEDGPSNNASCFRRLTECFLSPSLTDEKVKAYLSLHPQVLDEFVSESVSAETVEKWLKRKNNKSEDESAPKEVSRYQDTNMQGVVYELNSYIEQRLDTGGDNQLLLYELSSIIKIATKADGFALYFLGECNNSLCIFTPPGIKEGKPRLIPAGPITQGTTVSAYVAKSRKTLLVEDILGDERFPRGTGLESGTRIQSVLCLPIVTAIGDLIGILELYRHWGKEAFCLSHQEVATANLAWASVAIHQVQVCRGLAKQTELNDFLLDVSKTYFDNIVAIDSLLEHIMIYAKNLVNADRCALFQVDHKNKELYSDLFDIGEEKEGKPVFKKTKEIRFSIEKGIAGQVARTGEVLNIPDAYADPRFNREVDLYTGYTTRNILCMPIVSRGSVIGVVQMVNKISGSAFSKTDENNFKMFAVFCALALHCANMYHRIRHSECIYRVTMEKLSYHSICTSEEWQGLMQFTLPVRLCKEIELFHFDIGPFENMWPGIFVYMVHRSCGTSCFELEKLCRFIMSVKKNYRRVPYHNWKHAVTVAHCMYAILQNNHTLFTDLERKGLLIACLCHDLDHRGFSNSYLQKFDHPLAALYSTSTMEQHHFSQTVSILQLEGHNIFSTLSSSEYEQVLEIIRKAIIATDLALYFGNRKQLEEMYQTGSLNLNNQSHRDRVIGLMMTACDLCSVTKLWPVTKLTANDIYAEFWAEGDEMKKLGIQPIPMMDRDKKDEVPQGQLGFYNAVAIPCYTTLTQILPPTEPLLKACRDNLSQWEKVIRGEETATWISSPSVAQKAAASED
Assay: NVS_ENZ_hPDE10: NovaScreen (NVS) Enzymatic Assay for human Phosphodiesterase 10 (PDE10) (AID 2283195; active = hit-call score of the fitted dose curve at least 0.9, where 1 is the maximum)
Details: not given
In short: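 Recombinant human PDE10 with fluorescent substrate, 1 h, product separated by electrophoretic mobility shift. Loss of enzyme activity fitted against DMSO; initial screen 25 uM in duplicate, actives run to 50 uM maximum.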

Row | SMILES | AC50 | outcome
47 | Nc1ccc(-c2ccc(N)c(N)c2)cc1N | 6.79 µM (active) | 
48 | COC(C)(C)CCC[C@H](C)C/C=C/C(C)=C/C(=O)OC(C)C |  | inactive
49 | Clc1ccc(-c2ccccc2)cc1 |  | inactive

Target: rat Thyrotropin Releasing Hormone Receptor (TRH), Trhr (gene 25570) (UniProt Q01717)
Sequence (Q01717 whole entry, looked up): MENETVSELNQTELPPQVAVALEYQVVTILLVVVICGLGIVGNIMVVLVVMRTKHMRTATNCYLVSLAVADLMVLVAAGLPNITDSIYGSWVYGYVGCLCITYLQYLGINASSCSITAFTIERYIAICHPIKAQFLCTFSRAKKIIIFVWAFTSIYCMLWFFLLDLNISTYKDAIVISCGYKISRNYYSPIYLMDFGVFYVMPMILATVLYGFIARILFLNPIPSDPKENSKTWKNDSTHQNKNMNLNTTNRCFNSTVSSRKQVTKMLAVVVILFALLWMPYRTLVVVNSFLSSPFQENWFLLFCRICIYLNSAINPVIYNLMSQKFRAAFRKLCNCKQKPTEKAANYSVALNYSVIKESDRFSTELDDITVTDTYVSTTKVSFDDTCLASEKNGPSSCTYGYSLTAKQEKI
Assay: NVS_GPCR_rTRH: NovaScreen (NVS) G Protein-Coupled Receptor Assay for rat Thyrotropin Releasing Hormone Receptor (TRH) (AID 2283329; active = hit-call score of the fitted dose curve at least 0.9, where 1 is the maximum;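 note: hit means lower bound tracer signal versus DMSO baseline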)
Details: not given
In short: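 Test compounds are screened at 25 uM in duplicate against radioligand binding in rat forebrain membranes, with active pairs followed up over a concentration range. Detection uses filter-based radiodetection after a 4 h exposure.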

Row | SMILES | outcome
50 | Nc1cc(Cl)cc(Cl)c1 | inactive
51 | CN(C)C(=O)C(c1ccccc1)c1ccccc1 | inactive
52 | O=P(O)(Oc1ccccc1)Oc1ccccc1 | inactive
53 | CC1CCCC1.[C-]#[O+].[C-]#[O+].[C-]#[O+].[Mn] | inactive

Target: human Peripheral-type Benzodiazepine Receptor (PBR), TSPO (gene 706) (UniProt P30536)
Sequence (P30536 whole entry, looked up): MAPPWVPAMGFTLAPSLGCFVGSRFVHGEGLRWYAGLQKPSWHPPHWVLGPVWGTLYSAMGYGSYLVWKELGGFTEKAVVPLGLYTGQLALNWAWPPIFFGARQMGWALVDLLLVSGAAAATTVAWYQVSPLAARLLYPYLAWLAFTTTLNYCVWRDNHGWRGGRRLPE
Assay: NVS_MP_hPBR: NovaScreen (NVS) Membrane Protein Assay for human Peripheral-type Benzodiazepine Receptor (PBR) (AID 2283331; active = hit-call score of the fitted dose curve at least 0.9, where 1 is the maximum;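 note: hits reduce radioligand binding relative to DMSO baseline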)
Details: not given
In short: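 Radioligand displacement on human colonic cell membranes, 1 h incubation; bound radioactivity by filtration and scintillation counting. Primary screen in duplicate at 25 uM single concentration, actives followed up in concentration series; loss of binding versus DMSO.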

Row | SMILES | AC50
54 | COC(C)(C)CCC[C@H](C)C/C=C/C(C)=C/C(=O)OC(C)C | 25 µM (active)
55 | CCc1cccc(C)c1N(C(=O)CCl)[C@@H](C)COC | 2.89 µM (active)
56 | O=S(=O)(c1ccccc1)c1ccccc1 | 10.1 µM (active)

Target: bovine Estrogen Receptor (ER), ESR1 (gene 407238) (UniProt P49884)
Sequence (P49884 whole entry, looked up): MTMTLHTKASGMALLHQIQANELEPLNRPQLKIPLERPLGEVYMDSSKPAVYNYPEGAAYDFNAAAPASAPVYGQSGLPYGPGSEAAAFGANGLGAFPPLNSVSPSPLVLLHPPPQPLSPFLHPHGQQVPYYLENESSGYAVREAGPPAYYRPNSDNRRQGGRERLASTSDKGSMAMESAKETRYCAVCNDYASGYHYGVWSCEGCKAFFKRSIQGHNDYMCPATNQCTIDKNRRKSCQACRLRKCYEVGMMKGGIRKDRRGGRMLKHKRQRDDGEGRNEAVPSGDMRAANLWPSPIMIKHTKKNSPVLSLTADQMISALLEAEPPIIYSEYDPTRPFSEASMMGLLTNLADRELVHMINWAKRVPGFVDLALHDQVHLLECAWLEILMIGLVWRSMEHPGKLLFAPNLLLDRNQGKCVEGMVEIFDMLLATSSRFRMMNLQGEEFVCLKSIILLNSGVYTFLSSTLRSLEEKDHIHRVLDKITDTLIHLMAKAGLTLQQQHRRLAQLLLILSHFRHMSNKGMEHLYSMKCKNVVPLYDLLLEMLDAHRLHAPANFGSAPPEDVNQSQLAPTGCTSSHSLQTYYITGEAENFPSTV
Assay: NVS_NR_bER: NovaScreen (NVS) Nuclear Receptor Binding Assay for bovine Estrogen Receptor (ER) (AID 2283345; active = hit-call score of the fitted dose curve at least 0.9, where 1 is the maximum;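 note: actives lower the bound radioligand count which means they displace the ER ligand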)
Details: not given
In short: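 Bovine uterine membranes; tritiated or iodinated radioligand; competitive displacement; 18 h; scintillation read; DMSO negative control; 25 uM duplicates, then concentration series for actives.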

Row | SMILES | outcome
57 | O=C(O)c1cc[c]([Hg][Cl])cc1 | inactive
58 | O=[N+]([O-])c1cc(C(F)(F)F)c(Cl)c([N+](=O)[O-])c1Cl | inactive
59 | C[C@]12CCC(=O)C(O)=C1CC[C@@H]1[C@@H]2CC[C@]2(C)C(=O)CC[C@@H]12 | inactive

Target: Estrogen receptor beta (Homo sapiens) (UniProt Q92731)
Sequence (Q92731 whole entry, looked up): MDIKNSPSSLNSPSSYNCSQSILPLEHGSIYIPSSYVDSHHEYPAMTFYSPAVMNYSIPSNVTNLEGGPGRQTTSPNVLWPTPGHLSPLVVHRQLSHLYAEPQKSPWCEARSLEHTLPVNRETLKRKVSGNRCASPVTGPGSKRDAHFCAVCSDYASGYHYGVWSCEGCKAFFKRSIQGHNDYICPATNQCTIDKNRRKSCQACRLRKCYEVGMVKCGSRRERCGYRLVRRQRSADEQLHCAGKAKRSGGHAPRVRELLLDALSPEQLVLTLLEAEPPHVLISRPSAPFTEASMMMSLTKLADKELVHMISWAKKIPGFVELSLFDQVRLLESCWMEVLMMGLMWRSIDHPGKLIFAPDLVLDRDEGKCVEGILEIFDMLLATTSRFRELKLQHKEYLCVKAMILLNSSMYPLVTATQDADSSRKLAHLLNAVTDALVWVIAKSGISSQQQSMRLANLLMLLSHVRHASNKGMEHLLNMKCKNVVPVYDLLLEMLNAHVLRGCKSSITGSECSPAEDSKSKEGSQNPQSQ
Assay: OT_ER_ERbERb_0480: Odyssey Thera (OT) 8-hour HEK293T Protein-Complementation Assay for Estrogen Receptor-beta/-beta Homodimer (AID 2283357; active = hit-call score of the fitted dose curve at least 0.9, where 1 is the maximum;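 note: active means signal gain over DMSO baseline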)
Details: not given
In short: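 Fluorescence intensity, nuclear for agonists and nuclear plus cytoplasmic for antagonists, was quantified by laser scanning cytometry versus vehicle after 8 h treatment. The cells were HEK293T stably carrying ER beta LBD fragment-complementation partners.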

Row | SMILES | outcome
60 | CCOP(O)OCC | inactive
61 | Nc1cc(Cl)cc(Cl)c1 | inactive
62 | CCc1cccc(C)c1N(C(=O)CCl)[C@@H](C)COC | inactive
63 | CC(Cc1ccc(C(C)(C)C)cc1)CN1C[C@@H](C)O[C@@H](C)C1 (some centres undefined) | inactive
64 | CN(C)C(=O)C(c1ccccc1)c1ccccc1 | inactive
65 | O=P(O)(Oc1ccccc1)Oc1ccccc1 | inactive
66 | CCC(=O)c1ccc(Cl)cc1 | inactive

Target: Nuclear receptor subfamily 1 group I member 2 (Homo sapiens) (UniProt O75469)
Assay: NVS_NR_hPXR: NovaScreen (NVS) Nuclear Receptor Binding Assay for human Pregnane X Receptor (PXR) (AID 2283365; active = hit-call score of the fitted dose curve at least 0.9, where 1 is the maximum;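 note: a drop in FRET signal versus DMSO baseline means the compound binds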)
Details: not given
In short: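 Binding was measured by time-resolved fluorescence resonance energy transfer after a 2 h exposure of extracted human PXR protein without cells. Compounds were first tested at 25 uM in duplicate, with concentration series for actives; DMSO defined baseline.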

Row | SMILES | outcome | AC50
67 | [CH3][Sn]([CH3])([Cl])[Cl] | inactive | 
68 | CCc1cccc(C)c1N(C(=O)CCl)[C@@H](C)COC |  | 5.91 µM (active)
69 | CN(C)C(=O)C(c1ccccc1)c1ccccc1 | inactive | 
70 | CCC(=O)c1ccc(Cl)cc1 | inactive | 

Target: Retinoic acid receptor RXR-alpha (Homo sapiens) (UniProt P19793)
Sequence (P19793 whole entry, looked up): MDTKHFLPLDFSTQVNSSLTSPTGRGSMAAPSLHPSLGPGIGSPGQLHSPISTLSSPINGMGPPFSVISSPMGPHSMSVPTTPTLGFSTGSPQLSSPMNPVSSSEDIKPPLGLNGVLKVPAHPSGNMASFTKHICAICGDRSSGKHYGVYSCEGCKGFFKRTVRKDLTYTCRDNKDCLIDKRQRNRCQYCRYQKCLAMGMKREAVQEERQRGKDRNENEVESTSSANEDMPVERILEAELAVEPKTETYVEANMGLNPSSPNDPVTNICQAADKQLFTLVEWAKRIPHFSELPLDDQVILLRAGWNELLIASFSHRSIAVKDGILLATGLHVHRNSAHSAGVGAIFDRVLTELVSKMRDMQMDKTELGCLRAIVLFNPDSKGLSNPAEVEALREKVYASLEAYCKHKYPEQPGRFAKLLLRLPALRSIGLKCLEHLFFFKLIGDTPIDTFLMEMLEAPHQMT
Assay: OT_NURR1_NURR1RXRa_0480: Odyssey Thera (OT) 8-hour HEK293T Protein Complementation Assay for Nurr1/retinoid X receptor (RXR) (AID 2283385; active = hit-call score of the fitted dose curve at least 0.9, where 1 is the maximum)
Details: not given
In short: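 HEK293T cells expressing Nurr1 and RXRα fused to reporter fragments (protein-fragment complementation); fluorescence measured 8 h after dosing. Gain of signal fitted relative to DMSO.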

Row | SMILES | outcome | AC50
71 | Nc1cc(Cl)cc(Cl)c1 | inactive | 
72 | [CH3][Sn]([CH3])([Cl])[Cl] | inactive | 
73 | CCc1cccc(C)c1N(C(=O)CCl)[C@@H](C)COC | inactive | 
74 | CC(Cc1ccc(C(C)(C)C)cc1)CN1C[C@@H](C)O[C@@H](C)C1 (some centres undefined) |  | 66.8 µM (active)
75 | CN(C)C(=O)C(c1ccccc1)c1ccccc1 | inactive | 
76 | CC1CCCC1.[C-]#[O+].[C-]#[O+].[C-]#[O+].[Mn] | inactive | 
77 | CCC(=O)c1ccc(Cl)cc1 | inactive | 
78 | O=CNC(N1CCN(C(NC=O)C(Cl)(Cl)Cl)CC1)C(Cl)(Cl)Cl (centres undefined) | inactive | 
